# Measurements published in PubChem BioAssay (NCATS).
# Results filed as inconclusive are left out. A call without a number means that no potency is given here. Calls of active or inactive are those of the source. Calls follow the shape of the dose curve; as a rule, active = well fitted inhibition curve with a large enough effect; inconclusive = small, poorly fitted or top-dose-only effect; inactive = flat fitted curve, though single readings scatter.
# Legend:
# Assay in all cases: qHTS profiling for inhibitors of Plasmodium falciparum proliferation (AID 504749); also: nearly all actives have a fitted effect of over 60% in size
# Conditions in all cases: P. falciparum in erythrocytes, SYBR Green DNA, 72 h; series mostly up to 28.7 µM
# AS120 = tested on: AS120
# Outline: (§1)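 Infected RBCs, 0.3% parasitemia/2.5% Hct final; cpd 72 h, 37 C, 5% CO2; lysis buffer with saponin/triton/SYBR Green I, o/n RT dark; FI 485/535; norm. to artemisinin (0.29 uM) and DMSO.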
# ATS189 = tested on: ATS189
# Outline: as §1
# ATS95 = tested on: ATS95
# Outline: as §1
# C2A = tested on: C2A
# Outline: as §1
# CP185 = tested on: CP185
# Outline: as §1
# CP191 = tested on: CP191
# Outline: as §1
# CP192 = tested on: CP192
# Outline: as §1
# CP194 = tested on: CP194
# Outline: as §1
# CP201 = tested on: CP201
# Outline: as §1
# CP203 = tested on: CP203
# Outline: as §1
# Potency is read from the fitted curve at half-maximal effect.
SMILES,Potency (AS120),Potency (ATS189),Potency (ATS95),Potency (C2A),Potency (CP185),Potency (CP191),Potency (CP192),Potency (CP194),Potency (CP201),Potency (CP203)
C[C@H]1O[C@@H](n2cc(F)c(=O)[nH]c2=O)[C@H](O)[C@@H]1O,inactive,inactive,inactive,inactive,inactive,inactive,inactive,inactive,inactive,inactive
O=C(O)COc1nn(Cc2ccccc2)c2ccccc12,inactive,inactive,inactive,inactive,inactive,inactive,inactive,inactive,inactive,inactive
NC1CCN(c2cccc(Cl)n2)CC1,inactive,inactive,inactive,inactive,inactive,inactive,inactive,inactive,inactive,
CCn1cc(C(=O)O)c(=O)c2cnc(N3CCNCC3)nc21,inactive,inactive,inactive,inactive,inactive,inactive,inactive,inactive,inactive,inactive
Cc1ccc(C(C)C)cc2c(C)ccc1-2,inactive,inactive,inactive,inactive,inactive,inactive,inactive,inactive,inactive,inactive
CCN(CC)CCNC(=O)c1cc(Cl)c(N)cc1OC,inactive,inactive,inactive,inactive,inactive,inactive,inactive,inactive,inactive,inactive
O=c1cc[nH]c(=O)[nH]1,inactive,inactive,inactive,inactive,inactive,inactive,inactive,inactive,inactive,
NC(=O)NNc1ccccc1,inactive,inactive,inactive,inactive,inactive,inactive,inactive,inactive,inactive,inactive
NCC(=O)CCC(=O)O,inactive,inactive,inactive,inactive,inactive,inactive,inactive,inactive,inactive,inactive
CC1(C)[C@@H]2CC[C@@]1(C)C(=O)C2,inactive,inactive,inactive,inactive,inactive,inactive,inactive,inactive,inactive,inactive
O=C1O[C@H]([C@@H](O)CO)C(O)=C1O,inactive,inactive,inactive,inactive,inactive,inactive,inactive,inactive,inactive,inactive
NC(=O)NC(=O)Cc1ccccc1,inactive,inactive,inactive,inactive,inactive,inactive,inactive,inactive,inactive,inactive
C[C@H](N)[C@H](O)c1cccc(O)c1,inactive,inactive,inactive,inactive,inactive,inactive,inactive,inactive,inactive,
COc1ccccc1O,inactive,inactive,inactive,inactive,inactive,inactive,inactive,inactive,inactive,inactive
CC(=O)Nc1ccc(/C=N/NC(N)=S)cc1,inactive,inactive,inactive,inactive,inactive,inactive,inactive,inactive,inactive,inactive
Nc1ccc(S(=O)(=O)Nc2nccs2)cc1,inactive,inactive,inactive,inactive,inactive,inactive,inactive,inactive,inactive,inactive
CC1=C(/C=C/C(C)=C/C=C/C(C)=C/C(=O)O)C(C)(C)CCC1,inactive,inactive,inactive,inactive,inactive,inactive,inactive,inactive,inactive,inactive
CCC(=O)Nc1ccc(O)cc1,inactive,inactive,inactive,inactive,inactive,inactive,inactive,inactive,inactive,inactive
O=C(Oc1ccccc1C(=O)O)c1ccccc1O,inactive,inactive,inactive,inactive,inactive,inactive,inactive,inactive,inactive,inactive
O=C1OC(OC(=O)c2cccnc2Nc2cccc(C(F)(F)F)c2)c2ccccc21 (configuration not stated),inactive,inactive,inactive,inactive,inactive,inactive,inactive,inactive,inactive,inactive
C[C@@H]1CN(c2c(F)c(F)c3c(=O)c(C(=O)O)cn(C4CC4)c3c2F)C[C@H](C)N1,inactive,inactive,inactive,inactive,inactive,inactive,inactive,inactive,inactive,inactive
O=C(O)c1ccccn1,inactive,inactive,inactive,inactive,inactive,inactive,inactive,inactive,inactive,inactive
CC[C@@]1(c2ccccc2)NC(=O)N(C)C1=O,inactive,inactive,inactive,inactive,inactive,inactive,inactive,inactive,inactive,inactive
COCCOC(=O)C1=C(C)NC(C)=C(C(=O)OC/C=C/c2ccccc2)C1c1cccc([N+](=O)[O-])c1 (configuration not stated),11.2 µM (active),,,,,,,,,
O=C(O)CC(O)C(=O)O (configuration not stated),inactive,inactive,inactive,inactive,inactive,inactive,inactive,inactive,inactive,inactive

SMILES,Potency (AS120),Potency (ATS189),Potency (ATS95),Potency (C2A),Potency (CP185),Potency (CP191),Potency (CP192),Potency (CP194),Potency (CP201),Potency (CP203)
CCOc1ccc2ccccc2c1C(=O)N[C@@H]1C(=O)N2[C@@H]1SC(C)(C)[C@@H]2C(=O)O,inactive,inactive,inactive,inactive,inactive,inactive,inactive,inactive,inactive,
Nc1ccc(S(=O)(=O)Nc2ccccc2)cc1,inactive,inactive,inactive,inactive,inactive,inactive,inactive,inactive,inactive,inactive
COC(=O)C1=C(C)NC(C)=C(C(=O)OC)C1c1ccccc1[N+](=O)[O-],inactive,inactive,inactive,inactive,inactive,inactive,inactive,inactive,inactive,inactive
CCCCOC(=O)c1ccc(O)cc1,inactive,inactive,inactive,inactive,inactive,inactive,inactive,inactive,inactive,inactive
CCOC(=O)[C@H](CCc1ccccc1)N[C@@H](C)C(=O)N1C(=O)N(C)C[C@H]1C(=O)O,inactive,inactive,inactive,inactive,inactive,inactive,inactive,inactive,inactive,inactive
C=Cc1c(C)c2cc3[nH]c(cc4nc(cc5nc(cc1[nH]2)C(C)=C5CCC(=O)O)C(CCC(=O)O)=C4C)c(C)c3C=C,inactive,inactive,inactive,inactive,inactive,inactive,inactive,inactive,inactive,inactive
O=c1cc(CO)occ1O,inactive,inactive,inactive,inactive,inactive,inactive,inactive,inactive,inactive,inactive
O=C(O)[C@@H]1CSCN1,inactive,inactive,inactive,inactive,inactive,inactive,inactive,inactive,inactive,inactive
CC12CCC(CC1)C(C)(C)O2,inactive,inactive,inactive,inactive,inactive,inactive,inactive,inactive,inactive,inactive
Cc1cccc(Nc2cc(Cl)nc(SCC(=O)O)n2)c1C,inactive,inactive,inactive,inactive,inactive,inactive,inactive,inactive,inactive,inactive
O=C1NC(=O)[C@@]2(CCOc3ccc(F)cc32)N1,inactive,inactive,inactive,inactive,inactive,inactive,inactive,inactive,inactive,inactive
COc1cc(C(=O)N2CCOCC2)cc(OC)c1OC,inactive,inactive,inactive,inactive,inactive,inactive,inactive,inactive,inactive,inactive
O=C(CCCN1CCN(c2ccccn2)CC1)c1ccc(F)cc1,inactive,inactive,inactive,inactive,inactive,inactive,inactive,inactive,inactive,inactive
O=C(O)c1ccccc1O,inactive,inactive,inactive,inactive,inactive,inactive,inactive,inactive,inactive,inactive
C[C@](N)(Cc1ccc(O)cc1)C(=O)O,inactive,inactive,inactive,inactive,inactive,inactive,inactive,inactive,inactive,inactive
O=C(O)CN1C(=O)c2cccc3cccc(c23)C1=O,inactive,inactive,inactive,inactive,inactive,inactive,inactive,inactive,inactive,inactive
CCCCCCCCCCCCCCCCCCOCC(O)CO (configuration not stated),inactive,inactive,inactive,inactive,inactive,inactive,inactive,inactive,inactive,inactive
Nc1ccc(S(=O)(=O)NC(=O)c2ccccc2)cc1,inactive,inactive,inactive,inactive,inactive,inactive,inactive,inactive,inactive,inactive
CCOC(=O)c1ccc(O)cc1,inactive,inactive,inactive,inactive,inactive,inactive,inactive,inactive,inactive,inactive
Nc1nc2c(ncn2CCC(CO)CO)c(=O)[nH]1,inactive,inactive,inactive,inactive,inactive,inactive,inactive,inactive,inactive,inactive
CC1=C(CC(=O)O)c2cc(F)ccc2/C1=C\c1ccc(S(C)=O)cc1 (configuration not stated),inactive,inactive,inactive,inactive,inactive,inactive,inactive,inactive,inactive,inactive
O=c1[nH]c(=O)c2[nH]c(=O)[nH]c2[nH]1,inactive,inactive,inactive,inactive,inactive,inactive,inactive,inactive,inactive,inactive
CCCCN(CCCC)CCCOC(=O)c1ccc(N)cc1,inactive,inactive,inactive,inactive,inactive,inactive,inactive,inactive,inactive,inactive
O=C1c2c(O)cccc2Cc2cccc(O)c21,inactive,inactive,inactive,inactive,inactive,inactive,inactive,inactive,inactive,inactive
